target: T1, Aspartate--tRNA(Asp/Asn) ligase (Mycobacterium tuberculosis (strain ATCC 25618 / H37Rv)) (UniProt P9WFW3); assay: Assay for Asp RNA synthetase-1 from Mycobacterium tuberculosis; assay type: functional; parameters: scale not given: in the data most compounds retested in dose-response had high values; conditions: 30 µM
T1 sequence (whole entry): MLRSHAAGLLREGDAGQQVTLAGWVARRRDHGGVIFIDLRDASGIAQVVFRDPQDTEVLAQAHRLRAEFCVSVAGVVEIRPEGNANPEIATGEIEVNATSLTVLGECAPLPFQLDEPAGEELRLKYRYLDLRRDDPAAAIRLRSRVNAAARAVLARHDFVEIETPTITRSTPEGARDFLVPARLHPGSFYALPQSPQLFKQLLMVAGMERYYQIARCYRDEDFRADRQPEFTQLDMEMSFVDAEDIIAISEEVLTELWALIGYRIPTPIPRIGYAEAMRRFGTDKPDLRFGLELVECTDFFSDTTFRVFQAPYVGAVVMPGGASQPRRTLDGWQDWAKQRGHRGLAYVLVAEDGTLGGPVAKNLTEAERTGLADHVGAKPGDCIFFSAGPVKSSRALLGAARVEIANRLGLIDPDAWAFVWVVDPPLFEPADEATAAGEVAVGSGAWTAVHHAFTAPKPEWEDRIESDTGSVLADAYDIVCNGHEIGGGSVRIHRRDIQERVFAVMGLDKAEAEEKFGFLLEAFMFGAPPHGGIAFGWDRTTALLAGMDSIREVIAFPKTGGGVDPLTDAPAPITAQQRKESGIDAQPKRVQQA

| SMILES | Percent Effect [%] |
| --- | --- |
| c1cnn(CC2CCCCN2c2ncnc3sccc23)c1 (stereo not given) | 2.59 |
| N#Cc1ccnc(N2CCC(c3nccn3Cc3cscn3)CC2)c1 | -4.66 |
| Cc1n[nH]c(C2CN(CC(=O)NCc3ccco3)CCO2)n1 (stereo not given) | 0.448 |
| N#Cc1cccc(CS(=O)(=O)NCCC(O)c2ccccc2)c1 (stereo not given) | -1.46 |
| CCc1nsc(NC2CCCn3nc(COC)nc32)n1 (stereo not given) | -2.56 |
| Cc1ccc(CN2CCN(CC3CC3)[C@@H]3CS(=O)(=O)C[C@@H]32)cc1C | -3.05 |
| Cc1nc(C2CCCN2C(=O)CNS(C)(=O)=O)no1 (stereo not given) | 0.586 |
| CN(CCNC(=O)N1CCN(Cc2ccon2)CC1)c1ccccc1 | 2.1 |
| CCN(CC)c1ccc(-c2nc(-c3cccc(OC)c3OC)no2)cn1 | -4.22 |
| CC(=O)Nc1cc(C(=O)N2CCOCC2c2ccc(C)o2)ccc1F (stereo not given) | -5.67 |
| CN1C(=O)C(c2ccccc2)CC12CCN(CCOCCO)CC2 (stereo not given) | -1.23 |
| CSC(C)(C)CNC(=O)NC1CCN(C)CC1 | -4.75 |
| CCC(C(=O)NC)N(c1cccc(C)c1)S(C)(=O)=O (stereo not given) | -2.86 |
| Cc1cnn(C2CN(CC(O)c3ccc(F)cc3)C2)c1 (stereo not given) | -2.19 |
| CCC(C)NC(=O)c1ccccc1-n1cnnn1 (stereo not given) | -5.94 |
| CCN(CC1CN(Cc2ncc(C)o2)CCO1)c1cccnn1 (stereo not given) | -1.34 |
| CCn1nc(CC(C)C)cc1C(=O)N1CC[C@@H](O)C1 | -5.25 |
| CCCC(NC(=O)c1ccc(OC)cc1F)c1nnn[nH]1 (stereo not given) | -1.41 |
| COc1ccc(NC(=O)CCC2CCCN(Cc3ncon3)C2)c(C)c1 (stereo not given) | 1.11 |
| CC(C)(N)CN1CCC(c2nnc(CN3CCCC3)n2C2CC2)CC1 | -1.87 |

| SMILES | Percent Effect [%] |
| --- | --- |
| CC(C)c1noc(CN2CCC3(CCCO3)CCC2=O)n1 (stereo not given) | -1.21 |
| Cc1cnc(C)c(N2CCN(Cc3ccc(-c4cc[nH]n4)o3)CC2)n1 | 0.816 |
| O=C(c1cnn(-c2ccccc2F)c1)N1CCN(CCO)CC1 | -3.94 |
| CSCCC1c2nc[nH]c2CCN1Cc1cc(Cl)ccc1O (stereo not given) | 0.954 |
| O=C(NCCc1csc(N2CCCC2)n1)N(C1CCCC1)C1CC1 | 4.33 |
| Cc1nc2c(c(C)c1CC(=O)Nc1ccc(Cl)cc1)c(=O)[nH]n2C | -4.86 |
| COc1ccc(-n2cnnc2SCCC#N)cn1 | -0.885 |
| c1cn(Cc2nnc(C3CCN(c4nccs4)CC3)n2C2CC2)cn1 | -3.69 |
| O=C(CCc1c[nH]cn1)N1CC[C@@H](c2ccc3ccccc3c2)[C@H](O)C1 | -0.632 |
| O=C(NCCN1CCOCC1)NCc1ncc(-c2ccccc2)o1 | 1.62 |
| O=C(O)c1ccc(F)c(S(=O)(=O)Nc2c(F)cccc2-n2cccn2)c1 | -1.78 |
| CCc1nc(NS(=O)(=O)c2cc(C)ccc2F)no1 | -2.52 |
| CS(=O)(=O)NCC(=O)N1CCCC1c1noc(C2CC2)n1 (stereo not given) | 0.264 |
| O=C(O)c1ccn(-c2ccccc2NS(=O)(=O)c2ccccc2)n1 | 1.9 |
| CC(C)N(C)CC(=O)NC1CCc2nccn2C1 (stereo not given) | 1.39 |
| O=C(CN1CCNCC1)N1CC[C@@H](c2ccc3ccccc3c2)[C@H](O)C1 | -0.747 |
| CCN(CC(=O)NC)C(=O)Cc1nc(-c2ccco2)oc1C | -4.7 |
| c1cnn(Cc2nnc(C3CCN(C4CCOCC4)CC3)n2C2CC2)c1 | -4.17 |
| CCOc1ncccc1CNC(=O)N1CCCC1c1ccncc1 (stereo not given) | -0.287 |
| CN(C)CCn1c(=O)oc2ccc(NC(=O)c3cc(Cl)c[nH]3)cc21 | 5.07 |

Source: ChEMBL document CHEMBL3988442, “University of Dundee, Small-Polar-MMV Screening Library” (2021)
